According to PubChem BioAssay (Tox21):
Inconclusive results are not listed. Activity calls are given as the source filed them. Unless noted, calls come from the whole dose curve; as a rule, active = well fitted curve in the direction sought with a large enough effect in the repeat runs; inconclusive = weak or mixed curves; inactive = no such curve, though single readings can be large; an effect the other way counts as inactive or inconclusive.

Experiments:
[1] = qHTS assay to identify small molecule antagonists of the glucocorticoid receptor (GR) signaling pathway - cell viability counter screen (AID 720693); note: nearly all actives have a fitted effect of over 55% in size; note: potency is the fitted concentration of half-maximal effect
[2] = qHTS assay for identifying genotoxic compounds that show differential cytotoxicity against isogenic chicken DT40 cell lines with known DNA damage response pathways - wild type cell line (AID 743012); note: nearly all actives have a fitted effect of over 60% in size; note: potency is the fitted concentration of half-maximal effect
Summary of the method: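 Wild-type DT40 cells (300/well) exposed to compounds for 40 hours at 37 C/5% CO2. Viability read by CellTiter-Glo luminescence after 30 min at room temperature.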

[3] = qHTS assay for identifying genotoxic compounds that show differential cytotoxicity against isogenic chicken DT40 cell lines with known DNA damage response pathways - Rad54/Ku70 mutant cell line (AID 743015); note: nearly all actives have a fitted effect of over 60% in size; note: potency is the fitted concentration of half-maximal effect
[4] = qHTS assay to identify small molecule antagonists of the androgen receptor (AR) signaling pathway - cell viability counter screen (AID 743033; note: nearly all actives have a fitted effect of over 45% in size; note: potency is the fitted concentration of half-maximal effect)
[5] = qHTS assay to identify small molecule antagonists of the androgen receptor (AR) signaling pathway using the MDA cell line - cell viability counter screen (AID 743041; note: nearly all actives have a fitted effect of over 45% in size; note: potency is the fitted concentration of half-maximal effect)
Summary of the method: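 MDA-kb2 AR-luc cells (MMTV-luciferase, AR/GR responsive) treated with compounds plus R1881 agonist for 16 h at 37C. CellTiter-Fluor added at 15.5 h; fluorescence read after 30 min in the same wells.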

[6] = qHTS assay for identifying genotoxic compounds that show differential cytotoxicity against isogenic chicken DT40 cell lines with known DNA damage response pathways - Rev3 mutant cell line (AID 743014); note: nearly all actives have a fitted effect of over 55% in size; note: potency is the fitted concentration of half-maximal effect
[7] = biological target: Androgen receptor (Homo sapiens) (UniProt P10275); experiment: qHTS assay to identify small molecule antagonists of the androgen receptor (AR) signaling pathway (AID 743035; active = well fitted inhibition curve with a large enough effect in the signal ratio in the repeat runs, not every such curve was filed as active; the % refers to the signal ratio)
Chain of Androgen receptor (Homo sapiens) (P10275 whole entry, looked up): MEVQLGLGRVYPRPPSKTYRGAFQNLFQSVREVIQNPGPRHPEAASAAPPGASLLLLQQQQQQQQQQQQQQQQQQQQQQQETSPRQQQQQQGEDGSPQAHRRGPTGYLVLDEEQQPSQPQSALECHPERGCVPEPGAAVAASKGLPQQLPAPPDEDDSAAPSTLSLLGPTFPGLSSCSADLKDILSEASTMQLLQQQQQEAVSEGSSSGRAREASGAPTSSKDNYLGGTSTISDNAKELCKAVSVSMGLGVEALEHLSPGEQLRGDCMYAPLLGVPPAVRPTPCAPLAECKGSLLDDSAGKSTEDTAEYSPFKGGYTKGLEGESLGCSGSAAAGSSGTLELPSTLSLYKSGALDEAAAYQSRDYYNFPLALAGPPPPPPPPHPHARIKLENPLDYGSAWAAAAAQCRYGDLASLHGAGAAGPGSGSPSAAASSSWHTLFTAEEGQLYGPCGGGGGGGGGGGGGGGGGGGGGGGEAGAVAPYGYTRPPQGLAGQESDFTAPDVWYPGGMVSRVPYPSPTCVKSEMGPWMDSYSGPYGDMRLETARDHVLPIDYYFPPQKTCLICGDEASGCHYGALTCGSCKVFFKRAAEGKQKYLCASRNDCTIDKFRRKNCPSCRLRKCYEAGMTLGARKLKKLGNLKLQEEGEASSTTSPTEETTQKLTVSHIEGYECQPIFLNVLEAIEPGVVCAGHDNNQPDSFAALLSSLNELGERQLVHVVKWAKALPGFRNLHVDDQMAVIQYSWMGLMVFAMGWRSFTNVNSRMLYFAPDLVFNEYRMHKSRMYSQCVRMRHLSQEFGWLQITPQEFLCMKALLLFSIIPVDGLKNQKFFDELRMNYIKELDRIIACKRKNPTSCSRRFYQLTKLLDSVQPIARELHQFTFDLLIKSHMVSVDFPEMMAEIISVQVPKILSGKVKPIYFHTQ
Summary of the method: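 HEK293 cells stably carrying UAS-beta-lactamase reporter, 2,000/well, given compounds plus R1881 agonist and incubated 16 h at 37C. LiveBLAzer B/G FRET substrate then added for 2 h at room temperature before fluorescence reading.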

[8] = biological target: Androgen receptor (Homo sapiens) (UniProt P10275); experiment: qHTS assay to identify small molecule agonists of the androgen receptor (AR) signaling pathway (AID 743036; active = well fitted activation curve with a large enough effect in the signal ratio in the repeat runs, with a control signal flat, not every such curve was filed as active; the % refers to the signal ratio)
Summary of the method: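 Fluorescence from a beta-lactamase FRET substrate served as read-out in AR-UAS-bla GripTite HEK293 cells. Cells were treated with DMSO-dissolved compounds for 16 h at 37C, then with LiveBLAzer B/G substrate for 2 h at room temperature.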

[9] = biological target: Androgen receptor (Homo sapiens) (UniProt P10275); experiment: qHTS assay to identify small molecule agonists of the androgen receptor (AR) signaling pathway using the MDA cell line (AID 743040; note: nearly all actives have a fitted effect of over 20% in size)
Summary of the method: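 MDA-kb2 breast carcinoma cells carrying MMTV-luciferase (responsive to AR and GR), plated 5 h then treated 16 h with compounds at 37C, 0% CO2. Read-out was ONE-Glo luminescence after 30 min at room temperature.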

[10] = biological target: Androgen receptor (Homo sapiens) (UniProt P10275); experiment: qHTS assay to identify small molecule antagonists of the androgen receptor (AR) signaling pathway using the MDA cell line (AID 743042; note: nearly all actives have a fitted effect of over 55% in size)
Summary of the method: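 MDA-kb2 breast carcinoma cells carrying MMTV-luciferase (AR/GR responsive) were co-treated with compounds and the agonist R1881 for 16 h at 37C. Inhibition read as ONE-Glo luminescence; CellTiter-Fluor fluorescence measured in parallel for cytotoxicity.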

Measured: Potency

O=C(Nc1cccc2c(=O)cc(-c3nn[nH]n3)oc12)c1ccc(OCCCCc2ccccc2)cc1
inactive: [1] | [2] | [3] | [4] | [5]

COc1cc(Nc2c(C#N)cnc3cc(OCCCN4CCN(C)CC4)c(OC)cc23)c(Cl)cc1Cl
active: [1] 23.9 µM | [2] 1.88 µM | [3] 2.37 µM | [4] 23.9 µM | [5] 33.5 µM

CN1C[C@H](C(=O)N[C@]2(C)O[C@@]3(O)[C@@H]4CCCN4C(=O)[C@H](Cc4ccccc4)N3C2=O)C[C@@H]2c3cccc4[nH]cc(c34)C[C@H]21
active: [6] 29.8 µM | [3] 16.8 µM
inactive: [1] | [4] | [5]

CC1CC(OC(=O)C(O)c2ccccc2)CC(C)(C)N1C (stereo unspecified)
inactive: [1] | [2] | [3] | [4] | [5]

CCCC(C(=O)OCCN(CC)CC)(c1ccccc1)c1ccccc1
inactive: [1]
active: [6] 10.6 µM | [3] 18.8 µM

CC(=O)Nc1cc(S(=O)(=O)O)cc2cc(S(=O)(=O)O)c(N=Nc3ccccc3)c(O)c12
inactive: [1] | [2] | [3] | [4] | [5]

O=C(/C=C/c1ccccc1)OCCc1ccccc1
inactive: [1] | [6] | [3] | [4] | [7] | [8] | [9] | [5] | [10]

CCOC(=O)c1ccc(I)cc1
inactive: [1] | [2] | [3] | [4] | [5]

C=C1CCC2CC1C2(C)C (stereo unspecified)
inactive: [1] | [2] | [3] | [4] | [5]

CCC1CO1 (stereo unspecified)
inactive: [1] | [2] | [3] | [4] | [5]

O=C(O)CCc1nc(-c2ccccc2)c(-c2ccccc2)o1
inactive: [1] | [2] | [3] | [4] | [5]

O=C(/C=C/c1ccc(O)c(O)c1)O[C@@H]1C[C@@](OC(=O)/C=C/c2ccc(O)c(O)c2)(C(=O)O)C[C@@H](O)[C@@H]1O
inactive: [1] | [6] | [3] | [4] | [5]

Clc1cc(Cl)nc(Cl)n1
inactive: [1] | [6] | [3] | [4] | [5]

CCOC(=O)c1ccc(C#Cc2ccc3c(c2)C(C)(C)CCS3)nc1
inactive: [1] | [4] | [5]
active: [2] 23.7 µM | [3] 29.8 µM

O=C1CCCCCCCCCCOCCCCO1
inactive: [1] | [2] | [5]

Cc1ccc2c(Br)cc(Br)c(O)c2n1
inactive: [1] | [4] | [5]
active: [2] 7.5 µM | [3] 8.41 µM

CC(CN(C)C)C(C)(O)Cc1ccc(Cl)cc1 (stereo unspecified)
inactive: [1] | [2] | [4] | [7] | [8] | [9] | [5] | [10]

CO/N=C(/C(=O)N[C@@H]1C(=O)N2C(C(=O)O)=C(COC(N)=O)CS[C@H]12)c1ccco1
inactive: [1] | [2] | [3] | [4] | [5]

c1ccc2sc(SN(C3CCCCC3)C3CCCCC3)nc2c1
inactive: [1] | [2] | [4] | [5]

CCC(C)(C)OC
inactive: [1] | [2] | [3] | [4] | [5]

Brc1cc(Br)c(Oc2cc(Br)c(Br)cc2Br)cc1Br
inactive: [1] | [2] | [5]

CN1C(C(=O)Nc2ccccn2)=C(O)c2sccc2S1(=O)=O
inactive: [1] | [2] | [3] | [5]

Clc1ccc(Nc2nnc(Cc3ccncc3)c3ccccc23)cc1
active: [2] 29.8 µM | [3] 26.6 µM
inactive: [1] | [4] | [5]

OC[C@H]1O[C@@H](n2cnc3c(=S)nc[nH]c32)[C@H](O)[C@@H]1O
active: [2] 13.3 µM
inactive: [1] | [5]

CC=C(Cl)Cl
inactive: [1] | [2] | [3] | [4] | [5]

O=C(CCCN1CC=C(n2c(=O)[nH]c3ccccc32)CC1)c1ccc(F)cc1
active: [2] 29.8 µM
inactive: [1] | [4] | [5]

C=CCc1ccccc1OCC(O)CNC(C)C (stereo unspecified)
inactive: [1] | [2] | [4] | [7] | [8] | [9] | [5] | [10]

Oc1cccc(Nc2ccccc2)c1
inactive: [1] | [2] | [4] | [5]

C[C@@H](O)[C@H]1C(=O)N2C(C(=O)O)=C([C@H]3CCCO3)S[C@H]12
inactive: [1] | [6] | [3] | [4] | [7] | [8] | [9] | [5] | [10]

C=C(C)C(=O)OCCCCCCCCCCCCC
inactive: [1] | [6] | [3] | [4] | [5]

C=C(C)C(=O)OCCOCCOC(=O)C(=C)C
inactive: [1] | [6] | [3] | [4] | [5]

Cc1ccccc1S
active: [6] 27.5 µM | [3] 38.9 µM
inactive: [1] | [4] | [5]

CCOc1cccc(-n2cc(C(=O)N3CCN(c4cc(C(=O)O)c5ccccc5c4)CC3)nc2-c2ccc(C)cc2)c1
inactive: [1] | [4] | [7] | [9]

N#CCc1ccc(Cl)cc1Cl
inactive: [1] | [6] | [3] | [4] | [5]
